Screen size: about 16,000 compounds; about 5,100 (32%) were called active. Roughly 25% stayed inconclusive and do not appear here. Some of the results follow. Unmarked numbers belong to inactive results. Calls come from the whole dose curve; as a rule, active = well fitted curve in the direction sought with a large enough effect; inconclusive = small, poorly fitted or top-dose-only effect, or effect the other way; inactive = no such curve, though single readings can be large or run the other way.
% is set by controls: 0 for no effect and ±100 for the full control effect.

The target in the assay is Cytochrome P450 3A4 (Homo sapiens) (UniProt P08684). The assay can be described thus: Cytochrome panel assay with activity outcomes. As to conditions: recombinant CYP, pro-luciferin dealkylation, luminescence, p450-cyp3a4; series mostly up to 57.1 µM.
Chain of Cytochrome P450 3A4 (Homo sapiens) (P08684 whole entry, looked up): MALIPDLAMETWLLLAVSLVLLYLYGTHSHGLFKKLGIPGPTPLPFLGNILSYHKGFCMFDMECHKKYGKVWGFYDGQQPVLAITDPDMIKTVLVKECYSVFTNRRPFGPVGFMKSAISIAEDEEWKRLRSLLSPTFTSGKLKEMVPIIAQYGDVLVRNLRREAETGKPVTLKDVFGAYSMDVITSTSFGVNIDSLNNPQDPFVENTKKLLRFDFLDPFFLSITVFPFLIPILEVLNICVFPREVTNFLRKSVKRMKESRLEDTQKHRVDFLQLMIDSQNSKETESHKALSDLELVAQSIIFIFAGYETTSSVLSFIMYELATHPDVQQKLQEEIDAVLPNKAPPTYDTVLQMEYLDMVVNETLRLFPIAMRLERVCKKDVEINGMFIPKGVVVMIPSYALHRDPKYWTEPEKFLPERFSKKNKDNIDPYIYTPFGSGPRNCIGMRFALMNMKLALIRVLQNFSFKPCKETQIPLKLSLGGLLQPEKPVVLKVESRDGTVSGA
With `C[C@@H](/C=C\c1cccc(Oc2ccc(F)cc2)c1)N(O)C(N)=O`, the AC50 was 1 µM (active). Consider `COc1ccc2[nH]cc(CCNc3ncncc3-c3ccccc3C(F)(F)F)c2c1`, for which the AC50 was 0.251 µM (active).

As for `Cc1noc(C)c1C(=O)N1CCC2(CCN(Cc3cc(C(F)(F)F)cc(C(F)(F)F)c3)CC2)CC1`, the AC50 result was “inactive”. Still for that read-out and setting: in the case of `CCCNC(=O)c1c(C)cc(=O)oc1C` it was “inactive”. For `Cn1c(=O)c(-c2ccc(Cl)cc2)nc2cnc(Nc3ccccc3)nc21`, the AC50 entry is “inactive”. As for `O=C(O)CSc1cc(-c2ccccc2)nc2ccccc12`, the activity, negative = inhibition is -1.98% [at 11.4 µM].

On to `Cc1ccc(S(=O)(=O)NC(=O)NN2C[C@H]3CCC[C@@H]3C2)cc1`, for which the AC50 entry was “inactive”. Regarding `Fc1nc(N2CCCC2)c(F)c(Oc2ccccc2Oc2c(F)c(F)nc(N3CCCC3)c2F)c1F`, the AC50 result was “inactive”. For the molecule `COc1ccc(CNc2ccnc(-c3cccc(NS(C)(=O)=O)c3)n2)c(OC)c1`, the AC50 was 3.98 µM (active). The same measure, in the same setting: the same measure for `COc1ccc(NC(=O)N2CC[C@@]3(CCCNC3)C2)cc1`: “inactive”; for `CCOc1ccc(-c2nnn(CC(=O)Nc3cc(OC)ccc3OC)n2)cc1OCC`: 3.55 µM (active). Same read-out and setting: the same measure for `C1CCC(N=C(NC23CC4CC(CC(C4)C2)C3)N2CCOCC2)CC1`: “inactive”; for `CC(C)CN1CCC2(CC1)CCN(C(=O)c1cccc(F)c1)CC2`: “inactive”. As for `C=CCOc1ccccc1OC[C@H](O)CNC(C)C`, the AC50 result was “inactive”. For `CCOC(=O)CCN1C(=O)[C@H]2[C@H]3[C@H](O)[C@H](O)C/C(=N/OCC(C)C)[C@@H]3CC[C@@H]2C1=O`, the activity, negative = inhibition was -27.7% [at 11.4 µM]. As for `C=CC[C@@H]1C=C[C@@H](O/N=C\[C@@H](OC)[C@H](C)/C=C\CC(=O)OC)[C@@H](CO)O1`, the AC50 was 3.16 µM (active). The same measure, in the same setting: the same measure for `NCCSSCCN`: “inactive”; for `CCCCn1c(NCc2ccccc2NS(=O)(=O)c2ccc(C)cc2)nc2ccccc21`: 3.55 µM (active). In the case of `COc1cccc(OC)c1C(=O)NC(=S)N1CCN(c2ccc(C(F)(F)F)cc2[N+](=O)[O-])CC1`, the activity, negative = inhibition was -16.4% [at 2.29 µM]. `Cc1cnc(CNc2ncnc3ccc(-c4ccc(N(C)C)cc4)cc23)cn1`: the AC50 was 10 µM (active). Take `CSc1nsc(SC)c1NC(=O)Nc1ccccn1`: the AC50 entry is “inactive”. In the case of `COc1ccc(/C=C(/C(=O)Nc2ccccc2C(=O)NC(C)C)c2ccccc2)cc1`, the AC50 was 11.2 µM (active). For `COCc1cc(=O)[nH]c2cc(NC(=O)C(F)(F)F)c(C)cc12`, the activity, negative = inhibition was -1.96% [at 11.4 µM]. Turning to `[Cu].[O-]/N=C1/C(=[OH+])Nc2ccccc21.[O-]Nc1c(O)[nH]c2ccccc12`, the activity, negative = inhibition is 1.34% [at 11.4 µM].

Regarding `Cc1cc(NC(=O)c2cc(C(C)C)on2)no1`, the AC50 entry is “inactive”. Consider `CSc1nc(N)c2ncn([C@@H]3O[C@@H](COP(=O)(O)OP(=O)(O)O)[C@@H](O)[C@H]3O)c2n1`, for which the AC50 entry was “inactive”. For `CC(C)Cc1nc(N2CCN(C(=O)c3ccccc3)CC2)c(C#N)c2c1CCC2`, the AC50 entry was “inactive”. The same measure, in the same setting: in the case of `COc1ccccc1-c1cncnc1NCc1cccc(C)c1` it was 0.1 µM (active). In the case of `CCCCc1cc2ccccc2c(OCCN(C)C)n1`, the AC50 result was “inactive”. The same measure, in the same setting: the same measure for `Cc1noc(C)c1C(=O)N1CCC[C@@]2(CCN(C(=O)NC(C)C)C2)C1`: “inactive”. For `COCCn1c(=O)c(C)nc2cnc(N(C)C)nc21`, the AC50 entry is “inactive”.

Turning to `CC(=O)O[C@@H](C)C[N+](C)(C)C`, the AC50 result is “inactive”. As for `Cn1cnc([N+](=O)[O-])c1SCC(=O)O`, the activity, negative = inhibition is -11.5% [at 11.4 µM]. As to `O=c1c(-c2cccs2)nc2cnc(N3CCNCC3)nc2n1Cc1cccs1`, the AC50 was 2.51 µM (active). Regarding `CCOC(=O)/C(C(N)=NCCCO)=C(/O)c1ccccc1`, the AC50 entry was “inactive”. For the molecule `CCNC(=O)C/C(C)=N/NC(=O)C12CC3CC(CC(C3)C1)C2`, the activity, negative = inhibition was 18.8% [at 2.29 µM]. Turning to `N#CC(=C1CCCC1)c1nc(-c2ccccc2)cs1`, the AC50 was 15.8 µM (active).

As for `Cc1cccc(C)c1NC(=O)Nc1ccc(S(N)(=O)=O)cc1`, the activity, negative = inhibition was -9.51% [at 11.4 µM]. Still for that read-out and setting: the same measure for `CC(C)(C)c1ccc(C(=O)N2CCC(C(=O)NCCC3=CCCCC3)CC2)cc1`: -5.78% [at 2.29 µM].

Turning to `Nc1nnnn1/N=C\c1ccc(Cl)c([N+](=O)[O-])c1`, the AC50 result is “inactive”. Take `CCOc1c2ccc(C(=O)NCc3ccc4c(c3)OCO4)cc2nn1CC`: the activity, negative = inhibition was 14.3% [at 2.29 µM]. As for `Cc1cnc(CNc2nc(-c3ccc(N(C)C)cc3)nc3ccccc23)cn1`, the AC50 was 5.01 µM (active). `CCCOc1cccc(-c2cc(-c3n[nH]c(=S)n3CC)c3ccccc3n2)c1`: the AC50 was 10 µM (active).

On to `COCCNC(=O)c1sc2nc(-c3ccccc3)cn2c1C`, for which the AC50 entry was “inactive”. With `Cc1ccc(S(=O)(=O)N(CC(=O)N/N=C/c2ccc(F)cc2)c2cccc3cccnc23)cc1`, the AC50 is 1.26 µM (active). Take `CCOC(=O)c1cc(-c2ccccc2)sc1NC(=S)Nc1cc(C)ccn1`: the AC50 was 2.82 µM (active).

In the case of `COc1cccc(-c2cc(NCc3ccccc3OC)ncn2)c1`, the AC50 is 15.8 µM (active). As for `CCn1ccc(C(=O)Oc2ccc(Cl)cc2)n1`, the AC50 entry was “inactive”. As for `O=C(O)c1nn(-c2ccccc2-c2n[nH]c(=O)[nH]c2=O)c(=O)[nH]c1=O`, the activity, negative = inhibition was -2.84% [at 11.4 µM].

`CCN(CC)c1ccc(NC(=O)c2cccc(F)c2)c(C)c1`: the activity, negative = inhibition is 2.35% [at 2.29 µM]. In the case of `Nc1cc(S(=O)(=O)O)cc2ccc(S(=O)(=O)O)cc12`, the activity, negative = inhibition was -1.64% [at 11.4 µM].

On to `C[C@]12CC[C@H]3c4ccc(O)cc4CC[C@@H]3[C@H]1C/C(=N/O)[C@H]2O`, for which the activity, negative = inhibition is -4.59% [at 11.4 µM]. Turning to `CCCOC(=O)c1c(-c2ccccc2)nc(CC)c(C(=O)SCC)c1CCC`, the AC50 was 10 µM (active). For `CCCn1nc2cc(C(=O)NCc3ccccc3OC)ccc2c1OCC`, the activity, negative = inhibition is -3.81% [at 2.29 µM]. Consider `Cc1nn(C)c(Cl)c1NC(=O)OCc1ccc(Cl)cc1Cl`, for which the AC50 is 14.1 µM (active).

For `NC(N)=Nc1ccc(Cl)cc1`, the AC50 result was “inactive”. For `CN(C(=O)c1c(O)c2ccccc2n(C)c1=O)c1ccccc1`, the AC50 entry is “inactive”. Same read-out and setting: the same measure for `CCNCc1cc(OCC)c(OCC(=O)NCCc2ccccc2)cc1Cl`: 0.447 µM (active).

In the case of `CCCCN(C)CCCNC(=O)c1ccc(N2CCCC2=O)cc1`, the AC50 result was “inactive”.

In the case of `N#Cc1cccc(-c2nc3cnc(N4CCOCC4)nc3n(C[C@H]3CCCO3)c2=O)c1`, the AC50 entry is “inactive”. Turning to `COc1ccc(CNC(=O)Cc2csc(Nc3nc(=S)[nH]c4ccccc34)n2)cc1`, the AC50 was 1.26 µM (active).

With `Cc1cc2c(nc1C)CCCCN2C[C@H](C)O/N=C\[C@@H](C)[C@H](OCc1ccccc1)C(C)C`, the AC50 is 3.98 µM (active). Regarding `Cc1ccc(C(=O)N/C(=C/C=C/c2ccccc2)C(=O)NCc2ccco2)cc1`, the AC50 is 5.01 µM (active). With `CCc1ccccc1NC(=O)c1ccc(F)c(S(=O)(=O)N2CCC(C(N)=O)CC2)c1`, the AC50 is 15.8 µM (active). For the molecule `COc1cccc(Cn2c(=O)c(-c3cn(C)c4ccccc34)nc3cnc(OC)nc32)c1`, the AC50 is 7.94 µM (active). As to `CCNc1ncc2nc(-c3ccccc3)c(=O)n(Cc3cccc(OC)c3)c2n1`, the AC50 is 10 µM (active). As to `CC(=O)c1cc(C#N)c(Oc2cccc(C(F)(F)F)c2)nc1C`, the AC50 entry was “inactive”. Still for that read-out and setting: in the case of `N#Cc1cccc(-c2ccc3ncnc(NC4CCNCC4)c3c2)c1` it was “inactive”; in that of `COCC(=O)N1CCC2(CC1)CCN(c1ncccn1)CC2`, “inactive”; in that of `CCC(NC(=O)C1(C)CC1(Br)Br)c1ccc(C)cc1` (centres undefined), 3.98 µM (active). Same read-out and setting: the same measure for `CC(=O)ON(C(C)=O)S(=O)(=O)c1ccc(Cl)cc1`: “inactive”. Still for that read-out and setting: the same measure for `COc1ccc(CNc2nc(-c3ccc4c(c3)OCO4)nc3ccccc23)c(OC)c1`: 1.26 µM (active).

`CC(=NCCN1CCN(C(=S)Nc2ccccc2)CC1)C1=C(O)CC(C)(C)CC1=O`: the activity, negative = inhibition was -20.4% [at 11.4 µM]. As to `C=CC[C@@H]1C=C[C@H](Oc2ccc(C)cc2)[C@H](COC(=O)NCc2cccc3ccccc23)O1`, the AC50 is 3.16 µM (active). On the same count and under the same terms, in the case of `COc1ccc2[nH]cc(CCNc3ncncc3-c3c(C)noc3C)c2c1` it was 0.794 µM (active). Consider `CC(C)NC(=O)N1CCCC2(CCN(C(=O)c3ccncc3)CC2)C1`, for which the AC50 is 15.8 µM (active). For the molecule `COc1ccc(NC(=O)CN2c3cccc4cccc(c34)S2(=O)=O)cc1`, the AC50 was 4.47 µM (active). For `CN(C)CCCNC(=O)c1cc2c3ccccc3n(C)c2s1`, the AC50 entry was “inactive”. Consider `COc1ccc(CCCC(=O)NC2CCCCC2)cc1`, for which the AC50 is 20 µM (active). Same read-out and setting: in the case of `COCC(=O)N1CCC2(CC1)CCN(C(=O)Nc1ccc(OC)cc1)CC2` it was “inactive”; in that of `Cc1ccc(S(N)(=O)=O)cc1NC(=O)/C=C/c1cccs1`, “inactive”. On to `O=C1C[C@@H](O)[C@@H](O)[C@H]2[C@@H]3C(=O)N(Cc4ccc5c(c4)OCO5)C(=O)[C@@H]3CC[C@H]12`, for which the AC50 was 3.98 µM (active). As to `COc1cccc(C2C3(C#N)C(N)=NC(OC)(OC)C23C#N)c1` (centres undefined), the activity, negative = inhibition was -16.8% [at 2.29 µM]. Regarding `Cc1ccccc1-c1nc(Nc2ccncc2)c2ccccc2n1`, the AC50 was 6.31 µM (active). On the same count and under the same terms, in the case of `CC(=O)NCCNc1ncnc2ccc(-c3ccccc3C(F)(F)F)cc12` it was 6.31 µM (active); in that of `Cc1cc(C)c(S(=O)(=O)Nc2ccccc2C(F)(F)F)c(C)c1`, 2.51 µM (active). On to `COc1ccc(NC(=O)N2CCC3(CC2)CCN(C(=O)c2ccco2)CC3)cc1`, for which the AC50 entry is “inactive”. In the case of `C=CCn1c(SCC(=O)Nc2ncc(Cc3ccc(Br)cc3)s2)nnc1-c1ccncc1`, the AC50 was 1.41 µM (active). As to `Nc1ccn([C@@H]2CC[C@H](CO)O2)c(=O)n1`, the AC50 entry was “inactive”. For `Cc1ccc(C(=O)N/N=C/c2ccc([N+](=O)[O-])s2)cc1`, the AC50 result was “inactive”. Regarding `C[C@@H](C(=O)NCc1cccc2ccccc12)[C@H]1C[C@]1(C)[C@H](NC(=O)OCc1ccccc1)c1ccccc1`, the AC50 is 0.398 µM (active). Same read-out and setting: the same measure for `O=C(Nc1cccc(F)c1)N1CCCC2(CCN(C(=O)c3cc(C(F)(F)F)cc(C(F)(F)F)c3)CC2)C1`: 12.6 µM (active); for `CCOc1ccc(/C=C2\C(=O)c3ccccc3OC2c2ccccc2)cc1` (centres undefined): “inactive”.

For the molecule `CC(C)NC(=O)/C(=N\O)c1ccccc1`, the AC50 entry is “inactive”.

The record behind these values is PubChem BioAssay AID1851 (National Center for Advancing Translational Sciences (NCATS), 2009).
